Results with a measured potency or affinity are listed apart. Records with an inconclusive call do not appear.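 Rule for the calls: active = every replicate run active, each with half-maximal inhibition reached at or below twice the top valid dose; inconclusive = runs disagree, or fits are weak or poor; inactive = every run inactive, including upward signal shifts.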
Molecular target: Glycogen synthase kinase-3 alpha (Homo sapiens) (UniProt P49840)
Assay: GSK3A enzyme blockers, homolog specificity check – biochemical, microfluidics, dry powder samples, set 2, selectivity assay for GSK3beta inhibitor project, dose response (AID 623978)
Conditions: GSK3a microfluidic mobility shift, percent conversion; series mostly up to 35 µM; activity change, negative = inhibition: at the top concentration

Glycogen synthase kinase-3 alpha (Homo sapiens), sequence (P49840 whole entry, looked up): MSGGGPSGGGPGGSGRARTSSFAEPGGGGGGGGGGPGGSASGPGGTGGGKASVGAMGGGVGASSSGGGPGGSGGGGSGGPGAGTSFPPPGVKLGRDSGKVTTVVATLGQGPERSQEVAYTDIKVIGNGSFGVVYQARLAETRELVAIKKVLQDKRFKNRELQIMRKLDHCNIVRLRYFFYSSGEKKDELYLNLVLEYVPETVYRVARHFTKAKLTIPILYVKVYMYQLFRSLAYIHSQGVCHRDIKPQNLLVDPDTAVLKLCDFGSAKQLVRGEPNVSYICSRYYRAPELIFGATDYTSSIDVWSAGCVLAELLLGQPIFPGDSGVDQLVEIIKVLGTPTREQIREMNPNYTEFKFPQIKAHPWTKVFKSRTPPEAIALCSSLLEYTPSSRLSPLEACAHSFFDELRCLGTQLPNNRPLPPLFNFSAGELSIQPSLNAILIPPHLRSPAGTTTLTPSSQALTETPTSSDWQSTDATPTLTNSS

Activity change, negative = inhibition, inactive:
Cc1ccc(S(=O)(=O)N2CCN(CC(=O)N/N=C/c3ccccn3)CC2)cc1 -22%
COc1cc(C(=O)N2CCN(c3ccccn3)CC2)cc(OC)c1OC -2.72%
O=C(Cc1cccc2ccccc12)Nc1cn(C2CCC2)cn1 -21.6%

Source: PubChem BioAssay AID623978 (Broad Institute, 2012)
